High-throughput results deposited in PubChem by National Center for Advancing Translational Sciences (NCATS).
Mito fusion yeast: inhibitors of mitochondrial division or activators of mitochondrial fusion | S. cerevisiae fusion-defective mutant growth rescue, CellTiterGlo 48 h | Potency, µM (doses to about 46.1 µM), for the others: at the top dose growth rescue (activation), hits mostly activators | hit rate 0.23% among 320,000 | AID 485298; further: % of control where 0% means no effect; nearly all actives have a fitted effect of over 45% in size
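Luminescent cell viability in 1536-well qHTS format served as the measure of rescued growth in ts fusion-mutant S. cerevisiae cultured on non-fermentable YPEG for 48 hours at 37C.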
ERG-DNA inh: ERG Ets/DNA interaction inhibition | P11308 | fluorescence polarization, His-ERG Ets domain / labelled DNA | Potency, µM (top dose mostly 76.9 µM), for inactives: at the highest dose FP activity, negative = inhibition, usual class: inhibitors | hit rate 0.028% among 370,000 | AID 624246; active means well fitted inhibition curve with a large enough effect in the polarisation, with a control signal flat; inconclusive means small, poorly fitted or top-dose-only effect, or effect the other way, or a change in a side signal; inactive means no such curve, though single readings can be large or run the other way; the % refers to the polarisation;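 further: polarization taken with two DNA probes labelled with fluorescein and Texas red; % of control where 0% means no effect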
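His-tagged ERG Ets domain (1 uM in the protein solution; 300mM KCl, 50mM Tris-HCl, 1mM EDTA, 1mM DTT, pH 7.5) received compound, then a probe mix of 5 nM fluorescein-DNA and 100nM Texas-615-DNA. Fluorescence polarization was read for both dyes.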
B2AR arrestin: recruits beta-arrestin to the human beta2-adrenergic receptor. beta-arrestin recruitment to beta2AR, cell-based reporter. hit rate 0.02% among 330,000. Potency, µM (series often up to 46.1 µM), for inactives: at the highest dose activation, usual class: activators. AID 492947;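 further: 0% = DMSO controls and full agonism = EC100 isoproterenol or metaproterenol; nearly all actives have a fitted effect of over 65% in size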
Target sequence (P07550 whole entry, looked up): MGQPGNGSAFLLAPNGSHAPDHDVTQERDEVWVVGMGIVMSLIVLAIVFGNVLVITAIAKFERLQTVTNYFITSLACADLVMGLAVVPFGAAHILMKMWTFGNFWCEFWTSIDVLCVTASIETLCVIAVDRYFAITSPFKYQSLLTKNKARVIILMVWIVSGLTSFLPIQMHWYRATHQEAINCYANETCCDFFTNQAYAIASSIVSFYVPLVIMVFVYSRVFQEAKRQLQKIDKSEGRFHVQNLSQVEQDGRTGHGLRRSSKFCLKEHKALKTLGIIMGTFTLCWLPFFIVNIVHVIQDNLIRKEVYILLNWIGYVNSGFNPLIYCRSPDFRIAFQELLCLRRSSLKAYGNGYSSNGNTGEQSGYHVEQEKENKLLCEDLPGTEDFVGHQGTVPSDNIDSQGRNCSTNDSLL
BRCA1 expr act: increases BRCA1 expression. MCF7-BRCA1-FFLuc reporter, luminescence, 48 h; response scale: scaled: vehicle 0%, 10 µM genistein 100%. Potency, µM (highest dose often 46.1 µM), for inactives: at the top dose activation, usual class: activators. hit rate 1.1% among 380,000; further: nearly all actives have a fitted effect of over 80% in size
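Luminescence from a BRCA1-driven firefly luciferase in MCF7 cells was the read-out, taken 15 min after substrate addition following 48 h compound exposure at 37 °C. Data were normalized to a 10 microM genistein control and DMSO vehicle.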
Numbers without * were called inactive; ? = inconclusive; . = no result given. An excerpt weighted towards active compounds, which were near 1.2% of everything screened. Unless noted, the call rests on the fitted dose curve; in most records, active means well fitted curve in the direction sought with a large enough effect; inconclusive means small, poorly fitted or top-dose-only effect, or another doubt; inactive means no such curve, though single readings can be large; an effect the other way counts as inactive or inconclusive. Potency means the concentration at half of the fitted maximal effect.

SMILES | Mito fusion yeast | ERG-DNA inh | B2AR arrestin | BRCA1 expr act
CN1/C(=C\C(=O)Nc2ccc(Br)cc2)C(C)(C)c2ccccc21 | -15% | 3% | -1% | -16%
O=C(Nc1cccc(-c2nc3cc(Cl)ccc3o2)c1)c1ccc(F)cc1 | . | -2% | . | -16%
CCc1nnc(NC(=O)/C=C/c2ccco2)s1 | 1% | -14% | 0% | 4µM*
O=C(O)CC(NC(=O)C12CC3CC(CC(C3)C1)C2)c1cc([N+](=O)[O-])ccc1Cl (stereo not drawn) | 3.5µM* | 2% | 0% | 25%
COc1ccc2oc(C(=O)c3ccccc3)c(N)c2c1 | 4% | -3% | -1% | 75%
Cc1ccc(NC(=O)c2ccc(OC(=O)C(C)Oc3ccc(Cl)cc3C)cc2)cc1 (stereo not drawn) | -1% | -12% | -1% | 5µM*
CCC(=O)N1CCc2cc(S(=O)(=O)NCCC(=O)Nc3ccc(CC)cc3)ccc21 | . | -3% | . | .
OC(Cn1ccnc1)c1ccc(Cl)cc1Cl (stereo not drawn) | -3% | 2% | -1% | 1%
O=S(=O)(Nc1cccc(-c2ccc(N3CCCCC3)nn2)c1)c1cccs1 | . | 0% | . | .
CC(=O)Nc1ccc(N=Nc2c(C)[nH]n(C(N)=S)c2=O)cc1 | 3% | -1% | 0% | 10µM*
COc1ccc(-c2[nH]c(-c3ccc(F)cc3)nc2SCC(=O)Nc2ccc(OC)c(OC)c2)cc1 | . | 5% | . | .
O=C(NCc1ccccn1)c1cc(-c2ccccc2)on1 | -6% | . | 0% | ?
CCCCc1ccc(-c2csc(/C(C#N)=C\c3ccco3)n2)cc1 | -1% | -4% | 0% | 10µM*
CCCCOc1ccc(C(=O)N2CCC(C)CC2)cc1 | 8% | 2% | 0% | 61%
COc1cc(/C=C2\C=Cc3ccccc32)cc(OC)c1OC | . | . | . | -39%
CCOC(=O)c1cnc(-c2ccccc2)nc1N | 1% | -14% | 0% | 4µM*
COc1cc(NC(=O)c2cnc3c(-c4ccc(F)cc4)c(C)nn3c2C)cc(OC)c1 | . | 1% | . | .
Cc1[nH]c(=O)[nH]c1C(=O)CCCCC(=O)O | -6% | . | -1% | -22%
C/C(=C\C(=O)c1cccnc1)Nc1ccc(O)cc1 | -7% | 8% | 0% | ?
COc1ccccc1NC(=S)N/N=C/c1ccc(O)cc1 | 0% | 4% | 0% | 3.2µM*
COc1ccc2c(c1OC)C(=O)N1N=C(c3ccc(Br)cc3)CC21 (stereo not drawn) | 16µM* | 3% | -1% | -6%
Cc1ccc(NC(=O)c2cccs2)cc1 | 0% | . | 0% | 2.2µM*
Cc1cccc(C)c1OCc1cc(=O)n2c3c(sc2n1)CCCC3 | . | -5% | . | -12%
COc1ccc(-c2noc(-c3ccoc3C)n2)cc1OC | 1% | -8% | 0% | 4.5µM*
CSc1ncc(CN2CCCC(C(=O)c3ccc(C(C)(C)C)cc3)C2)cn1 (stereo not drawn) | 13µM* | -11% | 0% | ?
SMILES | Mito fusion yeast | ERG-DNA inh | B2AR arrestin | BRCA1 expr act
CCc1ccc(Oc2cc(C)nc(N)n2)cc1 | 0% | 7% | -1% | 3.2µM*
COc1ccc(C(=O)Nc2ccc(N3CCN(C)CC3)cc2)cc1OC | 0% | 11% | -1% | 2µM*
c1ccc(CSc2nnc(-c3ccco3)o2)cc1 | 3% | 6% | -1% | 0%
CCOc1ccccc1CNC(=O)c1sc2ncccc2c1-n1cccc1 | . | 2% | . | .
CC1CCCCN1C(=O)COC(=O)c1ccc(S(C)(=O)=O)c([N+](=O)[O-])c1 (stereo not drawn) | . | . | . | -69%
Fc1ccc(COc2ccc(-c3nnco3)cc2)c(Cl)c1 | ? | 3% | 1% | 8.9µM*
CCC(C)c1ccc(NC(=O)C2CC3CCC2C3)cc1 (stereo not drawn) | . | -6% | . | 7.1µM*
C/C(=N\Nc1cc(N2CCOCC2)ncn1)c1cccc([N+](=O)[O-])c1 | -5% | -4% | 0% | -5%
Cc1cccc(Cn2c(CN3CCCC(C)C3)nc3c2c(=O)n(C)c(=O)n3C)c1 (stereo not drawn) | . | 2% | . | .
Cn1c(N2CCN(S(=O)(=O)c3ccc(F)cc3)CC2)nc2ccccc21 | 11µM* | 6% | 0% | -12%
Cc1occc1C(=O)Nc1ccc2c(c1)OCO2 | -6% | 8% | 0% | 3.2µM*
N#Cc1c(N2C(=O)Nc3ccccc3N2O)sc2c1CCCC2 | -1% | 11% | 0% | 11µM*
Cc1ccc(/C(N)=N/OC(=O)c2cccs2)cc1 | 13% | -9% | -1% | 42%
CC1Cc2ccccc2C[N+]1(C)CC(=O)c1ccc(I)cc1 (stereo not drawn) | . | . | . | 0%
O=C(CC(SCCO)c1ccc2c(c1)OCO2)c1cccs1 (stereo not drawn) | 0% | -3% | -2% | 10µM*
Cc1ccccc1S(=O)(=O)Cc1ccc(C(=O)NCc2ccccc2Cl)o1 | . | 3% | . | .
Cc1cccc(NC(=O)C(Cc2ccccc2)NS(=O)(=O)c2ccc3c(c2)c(=O)n(C)c(=O)n3C)c1 (stereo not drawn) | . | 1% | . | -10%
CCN(CC)C(=O)N1CCN(/[N+]([O-])=N/Oc2ccc([N+](=O)[O-])cc2[N+](=O)[O-])CC1 | . | . | . | 5%
COc1ccc(C2C=C(C34CC5CC(CC(C5)C3)C4)NC(=S)N2)cc1 (stereo not drawn) | 11µM* | -4% | -1% | 3%
O=C(COc1ccccc1C(=O)Nc1ccccc1)Nc1cccc(Br)c1 | . | . | . | -53%
CC(C)(C)C(=O)Nc1nc2c(s1)CN(Cc1ccccc1)CC2 | -2% | 4% | -1% | 8.9µM*
CNCc1nc(-c2ccc[nH]2)c2cc(Cl)ccc2n1 | . | . | . | 33%
CCN(CC)CCOC(=O)c1ccc(NC(=O)Cn2ncc3c([nH]c4ccc(C)cc43)c2=O)cc1 | . | 2% | . | .
Cc1ccc(/C=C/C(=O)NCCCc2ccccc2)cc1 | -1% | 4% | 3% | -18%
O=C(c1cccs1)N1N=C(c2ccccc2)CC1c1ccccc1 (stereo not drawn) | ? | . | 6% | -4%
SMILES | Mito fusion yeast | ERG-DNA inh | B2AR arrestin | BRCA1 expr act
O=C(CC1CCCCC1)NCc1ccc(Cl)cc1 | -1% | 4% | -1% | 11µM*
O=C(Nc1ccc2ncccc2c1)c1cc(Cl)ccc1Cl | -6% | 1% | 0% | 7.9µM*
O=C(CSc1nnc2ccccn12)Nc1ccc2c(c1)OCO2 | 3% | -16% | 0% | 4%
COC(=O)c1cc(-c2ccc(OC)cc2)n[nH]1 | 6% | 4% | 0% | ?
COc1ccc(NC(=O)Nc2ccc(Br)c(C)c2)cc1 | 0% | -20% | 0% | 11µM*
O=C(Nc1ccc2c(c1)CCC2)c1c(F)cccc1Cl | 9% | 2% | 0% | 5µM*
C#CC(c1ccccc1)(c1ccccc1)n1ccnc1 | . | . | . | -27%
CCC(=O)N1CCc2cc(S(=O)(=O)CCC(=O)Nc3ccc(Cl)c(C(F)(F)F)c3)ccc21 | . | -4% | . | -56%
c1ccc(CSc2ccc(-c3cccs3)nn2)nc1 | 1% | -4% | 0% | 7.9µM*
O=[N+]([O-])c1cccc(CNc2ccc3c(c2)CCC3)c1 | 14µM* | -5% | -1% | -7%
C(=C\c1nc2ccccc2nc1/C=C/c1ccc2c(c1)OCO2)/c1ccc2c(c1)OCO2 | . | . | . | 11%
COC(=O)Nc1nnc(/C=C/c2ccc(OC)cc2)s1 | 2% | -6% | 0% | 11µM*
COc1ccc(C2c3[nH]c4ccc(OC)cc4c3CCN2C(=O)Nc2ccccc2)cc1 (stereo not drawn) | . | 3% | . | .
N/C(=N\OC(=O)C1CCCCC1)c1ccccn1 | -3% | 1% | 0% | 11µM*
CCOc1ccc(NS(=O)(=O)c2ccc(-c3cc(C)no3)s2)cc1 | . | -2% | . | .
